Tg IFNy HTS – blocks Toxoplasma gondii growth in the presence of IFN-gamma | AID 1259416 | 69,000 compounds, 3.8% hits | Toxoplasma gondii growth in IFN-gamma-treated host cells; stronger effect = lower value | activity change, negative = inhibition, % (concentration not given with the values); in the data active = activity change below about -70%, passing the limit was not always enough;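 note: host cells are HeLa cells infected with Toxoplasma gondii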
Hits are given with their value; – = inactive; ! = not confirmed by another sample. This excerpt belongs to a sample that is enriched for hits.

SMILES	Tg IFNy HTS
COc1ccc2[nH]nc(C(=O)N3C[C@H]4CC=C(C)C[C@H]4C3)c2c1	–
Cc1nsc(NC(=O)NC2CCN(Cc3ccccc3Cl)CC2)n1	–
CC(NC1CCN(c2ccc(C(=O)NCc3cccnc3)cc2)CC1)c1cccs1 (centres undefined)	–
FC(F)(F)CCc1ccnc(NCc2ccc3c(c2)OCO3)n1	–
COc1ccc(C)cc1NC(=O)Nc1ccc(-c2nc(-c3cccc(Br)c3)co2)cc1	–
Cc1cc(F)ccc1NC(=O)c1c(O)c2cccnc2n(-c2ccccc2)c1=O	–
CN(C)C(=O)n1c(C(=O)NCC(F)(F)F)cc2c1c1ccccc1n2CC1CC1	–
O=C(c1ccco1)N1CCC2(CCCN(Cc3nccs3)C2)C1 (centres undefined)	–
c1ccc(CNc2ncc(CN3CCC4(CCOCC4)CC3)cn2)cc1	–
FC(F)(F)c1ccc(Oc2ncnc3c(-c4ccccc4)c(C(F)(F)F)sc23)cc1	-71
COc1ccc(OCc2nn3c(-c4cccs4)nnc3s2)cc1	–
CC[N+](CC)(CC)CCC(O)(c1ccccc1)C1CCCCC1 (centres undefined)	–
C[C@H]1CN([C@@H](C)CO)S(=O)(=O)c2ccc(C#CC(C)(C)O)cc2O[C@H]1CN(C)Cc1ccc(F)cc1	–
CCc1ccc(S(=O)(=O)N2Cc3c(CN4CCCCC4)nn(C)c3C2)cc1	–
COc1ccccc1Cc1cnc(C2CCNCC2)cn1	–
CC[C@@H](C(=O)C(C)[C@@H](O)[C@H](C)CCc1ccc(C)c(O)c1C(=O)O)C1OC(CC)(C2CC[C@](O)(CC)[C@H](C)O2)C[C@@H]1C (some centres undefined)	-74.3
Cc1cc(C)n(-c2ccc(CCC(=O)Nc3ccc4nc[nH]c(=O)c4c3)cc2)n1	–
c1csc(-c2nc(N3CCCCC3)ncc2-c2ccncc2)c1	-98
CN1CCN(CCO)C(=O)C12CCN(Cc1nccn1C)CC2	–
CCOc1ccccc1NC(=O)c1nc(Nc2ccc(Cl)cc2)c2ccccc2n1	–
CCOCCCNC(=O)c1nc(Nc2ccc(C)cc2)c2ccccc2n1	–
NC(=O)N1Cc2nccn2CC(COc2cccnc2)C1 (centres undefined)	-100
Cc1ccc(Nc2nc(C(=O)Nc3cc(C)cc(C)c3)nc3ccccc23)cc1	–
Cc1cnn(Cc2nc(-c3ccc(NC(=O)c4cccc(Cl)c4)cc3)oc2C)c1	–
CN1CCN(c2cc(C(F)(F)F)ccn2)CC1C(=O)O (centres undefined)	–
SMILES	Tg IFNy HTS
Cc1ccc(C)c(N2CCN(C(=O)CC3Nc4c5ccccc5nc(=S)n4C3=O)CC2)c1 (centres undefined)	–
Cc1oc(-c2ccccc2)nc1Cn1nnc(-c2nc(-c3ccc(OC(C)C)cc3)no2)c1C	-79.9
COCCN1C(=O)CCC2C1CCN2C(=O)c1ccc2[nH]ccc2c1 (centres undefined)	–
O=C(C[C@H]1C[C@@H]2CN(Cc3ccccc3F)C[C@H]2O1)N1CCCCO1	–
CN1CCN2CCN(C(=O)c3ccc4c(c3)N(C)C(=O)CO4)CC2C1=O (centres undefined)	–
O=C(O)CC1=Nn2c(nnc2-c2cccs2)SC1	–
CCCN(CCC)S(=O)(=O)c1ccc(C(=O)O)cc1	–
CC1CNC(=O)CCN1C(=O)c1ccccc1-c1nccn1C (centres undefined)	–
C/C=C/c1ccc(C2[C@H]3CNC[C@@H]2N3C(=O)Nc2ccccc2Cl)cc1 (some centres undefined)	–
Cc1cccc(-c2nnc(-c3nc(NCCc4cnc[nH]4)c4ccccc4n3)o2)c1	–
CCOc1ccc(-c2nc(Cn3ccn4nc(-c5ccc(F)cc5)cc4c3=O)c(C)o2)cc1	–
O=C(c1cc2cccnc2n(Cc2ccc(F)cc2)c1=O)N1CCCCCC1	–
O=C(Nc1ccccc1)N1CC2CN(Cc3cccc(F)c3)C2C1 (centres undefined)	–
Cc1csc(NC(=O)C2CNCc3ccnn3C2)n1 (centres undefined)	–
CC1CCCCN1C(=O)c1ccnn1-c1ccc2ccc(-c3ccccc3)cn12 (centres undefined)	-85
COCCN1CCN(Cc2c(C)noc2C)Cc2cccnc21	–
CCNC(=O)c1ccc(-c2nc(CN3CCN(c4ccccc4)CC3)c(C)o2)cc1	–
CCOC(=O)c1nc(NCCc2ccc(C)cc2)c2ccccc2n1	-72.5
O=C([C@@H]1CCCN1)N1CCc2onc(-c3ccc(Cl)cc3)c2C1	–
COc1ccc(-n2c(CC#N)nnc2SCc2c(C)c(C)c(C)c(C)c2C)cc1	-89.3
O=S(=O)(Oc1ccc(Cl)cc1)c1csc(C(F)(F)F)c1-c1ccccc1	–
Cn1cc(CN2CCCC2c2cncc(Nc3ccccn3)n2)c2cc(F)ccc21 (centres undefined)	-99.7
COc1ccccc1C(=O)Nc1cc2cc(Br)ccc2oc1=O	–
C=CCOC1C2CCC1N(C(=O)c1cccc3c1OCCO3)CCO2 (centres undefined)	–
Clc1cc2c(cc1CN1CCC(c3nc(-c4ccncc4)no3)C1)OCO2 (centres undefined)	–
SMILES	Tg IFNy HTS
COc1ccc(-c2nc3c(s2)CN(S(=O)(=O)c2ccc(CC(C)C)cc2)CC3)cc1	–
CCCc1cc(C(=O)N2CCCC(c3[nH]c4c(C)cccc4c3-c3ccncc3)C2)no1 (centres undefined)	-116
OC1(c2cccnc2)CCN(c2ncc(-c3cccs3)c(-c3cccnc3)n2)CC1	–
Cc1cc(C)nc(Nc2n[nH]c(COc3ccc4ccccc4c3)n2)n1	–
Cc1oc(C2CCN(C(=O)Nc3ccc(Cl)cc3)CC2)nc1C(=O)N1CCCC1	–
Cn1nc(C(F)(F)F)cc1C(=O)N1CCCC1c1cccc(F)c1 (centres undefined)	–
